# Reference: PubChem BioAssay (NCI)
# The panel holds about 79,000 compounds, 15% with a hit somewhere; the sample as a whole holds those more often. Values without a mark were called inactive. Activity calls are given as the source filed them. Rule as the data show it: active = growth inhibition above about 70%; inactive = the rest.
# Assays:
# [1] = NCI Yeast Anticancer Drug Screen. Data for the rad50 strain (AID 155);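 also: 0% = growth of vehicle-only cultures of the same strain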; conditions: S. cerevisiae rad50 strain growth inhibition; at 50.0 µM; stronger effect = higher value
# How it was run: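 Growth of the mutant yeast was measured after compound exposure and referenced to vehicle-treated cultures.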
# [2] = NCI Yeast Anticancer Drug Screen. Data for the mec2-1 strain (AID 157); conditions: S. cerevisiae mec2-1 strain, at 50.0 µM, stronger effect = higher value
# How it was run: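 mec2-1 yeast strain, carrying an alteration in DNA damage repair or cell cycle control, was exposed to compounds; growth inhibition was measured relative to vehicle-treated controls.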
# [3] = NCI Yeast Anticancer Drug Screen. Data for the sgs1 mgt1 strain (AID 161);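 also: 0% = growth of cultures given vehicle only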; conditions: S. cerevisiae sgs1 mgt1 strain, at 50.0 µM, stronger effect = higher value
# How it was run: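 This yeast growth screen uses a strain with defined DNA-repair lesions; compound-treated growth is compared with vehicle-treated growth.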
# [4] = NCI Yeast Anticancer Drug Screen. Data for the cln2 rad14 strain (AID 165);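 also: 0% = growth equal to vehicle treated cultures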; conditions: S. cerevisiae cln2 rad14 strain, at 50.0 µM, stronger effect = higher value
# How it was run: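 Yeast carrying cln2 and rad14 alterations (cell cycle control and DNA damage repair) were exposed to compounds. Growth inhibition was measured against vehicle-treated controls.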
# [5] = NCI Yeast Anticancer Drug Screen. Data for the bub3 strain (AID 167); conditions: S. cerevisiae bub3 mutant strain, at 50.0 µM, stronger effect = higher value
# How it was run: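 Whole-cell yeast assay. The mutant strain was incubated with compounds, and growth inhibition was determined by comparison with vehicle-treated cells.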
# [6] = NCI Yeast Anticancer Drug Screen. Data for the mlh1 rad18 strain (AID 175); conditions: S. cerevisiae mlh1 rad18 strain growth inhibition; at 50.0 µM; stronger effect = higher value
# How it was run: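 Growth inhibition of the yeast strain was measured after compound exposure and expressed relative to vehicle-treated controls. The strain carries defined defects in DNA damage repair.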
Compound,growth inhibition [1],growth inhibition [2],growth inhibition [3],growth inhibition [4],growth inhibition [5],growth inhibition [6]
COc1ccc(C(C)(C)CC(C)(C)C)cc1,39%,2.55%,32.8%,12.1%,6.1%,-0.85%
C[N+]12CCC(c3ccccc3)(CC1)C(O)C2 (stereo not given),-14.6%,-4.75%,2.1%,-5.15%,2.8%,8.1%
O=C1NC(=O)C(Cc2cccc(OCc3ccccc3)c2)C(=O)N1,20.1%,2.2%,-1.65%,5.1%,0.1%,-52%
CO[C@H]1C=CC2=CCN3CCC4=C(CC(=O)OC4)[C@]23C1,-9.3%,-18.9%,-3.6%,1.8%,-21.9%,-15.4%
CCCCNC(=O)C(Cl)Cl,20.2%,5.4%,8.65%,2.4%,-14.8%,13.9%
O=c1n(CC2CO2)c2ccccc2n1CC1CS1 (stereo not given),-7.4%,-36%,7%,-12.8%,-41.4%,1.7%
NC(Cc1ccc(O)c(F)c1)C(=O)O (stereo not given),-37.1%,-40.4%,-41.2%,-2.75%,-51.9%,-14.3%
C[C@]12CC[C@H]3[C@@H](CC[C@H]4N(CCCl)CCC[C@]34C)[C@@H]1CC[C@@H]2O,15.9%,15.9%,46.5%,14.8%,69.2%,76.3% (active)
CN1CCCC(C(=O)c2ccccc2)C1 (stereo not given),0.45%,-5.1%,-0.3%,-18.9%,-4.95%,3.75%
O=[N+]([O-])c1cccc([As](=O)(O)c2ccc(O)c([N+](=O)[O-])c2)c1,5.6%,10.2%,15.1%,-4.3%,20.4%,4.65%
[C-]#[O+].[C-]#[O+].[C-]#[O+].[C-]#[O+].[Cr].c1ccc([As](CC[As](c2ccccc2)c2ccccc2)c2ccccc2)cc1,22.9%,21.4%,8%,6.65%,36.2%,29.1%
C=C(C)[C@H]1Cc2c(ccc3c2O[C@@H]2COc4cc(OC)c(OC)cc4[C@@H]2C3=O)O1,43.5%,19.2%,43.4%,27.8%,49.1%,52.8%
COC1C(O)CC(OC2CC(Oc3cc4cc5c(c(O)c4c(O)c3C)C(=O)[C@@H](OC3CC(OC4CC(OC6CC(C)(O)C(OC(C)=O)C(C)O6)C(O)C(C)O4)C(O)C(C)O3)[C@H]([C@H](OC)C(=O)[C@@H](O)[C@@H](C)O)C5)OC(C)C2OC(C)=O)OC1C (stereo not given in full),12.7%,24.9%,8.15%,60.2%,7.1%,29.2%
O=C1NC(=O)C2(CCOCC2)C(=O)N1,-5.15%,3.3%,-19.1%,-18.4%,-17.5%,0.15%
c1cc(C2O[C@H]3CCCN3[C@@H]2c2ccncc2)ccn1 (stereo not given in full),-30.6%,-17.9%,1.15%,2.85%,-14.8%,-25.4%
O=C1C2C3c4ccccc4C(C2C(=O)N1c1ccccc1)[n+]1ccccc13 (stereo not given),47.8%,16.1%,41.7%,-13.2%,7.1%,30.2%
NC(=O)NC(O)C(Cl)(Cl)Cl (stereo not given),-12.1%,-33.9%,-24.9%,-42%,-32.6%,-29.4%
CC(C)CC1C(=O)NCCC(NC(=O)C(N)Cc2ccc(O)cc2)C(=O)NC(Cc2ccccc2)C(=O)NC(Cc2ccccc2)NC1=O (stereo not given),-1.2%,-14.2%,-23.9%,3.9%,-10.8%,-28.1%
CCC1C2Cc3ccc(O)cc3C1(CC)CCN2C (stereo not given),10.6%,-35.2%,-42.5%,-1.65%,-77.2%,-13.2%
CCCOP(=O)(OCCC)C(=O)Nc1ccc(Br)cc1,-25.7%,2.95%,6.25%,-24.1%,25%,-9.5%

Compound,growth inhibition [1],growth inhibition [2],growth inhibition [3],growth inhibition [4],growth inhibition [5],growth inhibition [6]
[CH3][Sn]([CH3])([Br])[CH2]CCCBr,98.9% (active),99.5% (active),99.4% (active),98.7% (active),99.1% (active),99.3% (active)
OCCSCSCCO,-5.8%,-8.8%,5.8%,10.2%,-2.8%,0.8%
CO[C@H]1C[C@H](O[C@H]2CC[C@@]3(C)[C@H](CC[C@@H]4[C@@H]3CC[C@]3(C)[C@@H](C5=CC(=O)OC5)CC[C@]43O)C2)O[C@H](C)[C@H]1O,33.2%,5.95%,17.8%,23.1%,14.6%,-49%
OC1C2CCC1C(N1CCOCC1)CC2 (stereo not given),0.25%,3.85%,8.05%,-7.15%,18.5%,5.5%
C[Si](C)(C)[C@@]1([Se]c2ccccc2)CC[C@@H]1C(=O)c1ccccc1,-11.6%,-26.4%,-26.4%,-18.2%,-27.4%,-23.9%
CCOP(=O)(CCN(C)C)OCC,-6.45%,3.55%,-4.4%,-27.7%,-7.9%,-0.45%
C[N+](C)([O-])CCNC(=O)c1cc(N(CCCl)CCCl)c([N+](=O)[O-])cc1[N+](=O)[O-],-7.55%,-35%,-3.9%,-63.5%,-4.95%,-11.8%
S=P(Oc1cc(Cl)c(Cl)cc1Cl)(N1CCOCC1)N1CCOCC1,37.1%,8.85%,42%,35%,12.3%,19.9%
CC(=O)[O][Sn]([CH2]C1CCCC1)([CH2]C1CCCC1)[CH2]C1CCCC1,99.3% (active),99.3% (active),99.4% (active),98.9% (active),99% (active),99.1% (active)
CC1C(C)(C)P(=O)(Oc2ccc3ccccc3c2)C1(C)C (stereo not given),71.6% (active),55.3%,84% (active),80.7% (active),94.4% (active),56.6%
C[N+]1(C)CCCC1c1cccnc1 (stereo not given),42.8%,7.35%,-2.45%,-15.2%,14.4%,29.9%
CC/C=C/C1(C)C(=O)NC(=S)NC1=O,5.15%,3.1%,-7.3%,1.7%,11.4%,-2.95%
O=[N+]([O-])c1ccc(N=Nc2ccc(N(CCCl)CCCl)cc2)cc1,-4.8%,14.1%,-1.25%,-14.9%,5%,23.5%
CCC1NCCc2cc(OC)c(O)cc21 (stereo not given),-5.9%,0.35%,-6.25%,1.4%,1.85%,-11.4%
O=C1CN=C(c2ccccc2)c2cc(Cl)ccc2N1,-4.7%,11.9%,3.35%,16.1%,8.55%,32.2%
O=S=NN(CC(Cl)c1ccccc1)CC(Cl)c1ccccc1 (stereo not given),10.1%,-8.5%,19.9%,-47.5%,22.9%,7.7%
O=C(CBr)OCCOC(=O)CBr,0.55%,18.4%,-8.5%,14.4%,28.5%,-3.95%
C/C=C(/C)C(=O)O[C@H]1CC[C@@]2(C)[C@@H]3CC[C@H]4[C@]5(O)C[C@H](O)[C@@]6(O)[C@@H](CN7C[C@@H](C)CC[C@H]7[C@@]6(C)O)[C@]5(O)C[C@@]42O[C@@]13O,27.1%,-15.9%,18%,0.35%,22.8%,30.6%
Clc1ccc(-c2csc3cccc[n+]23)cc1,7.5%,4.35%,19.4%,24.1%,22.8%,19.3%
FC(F)(F)c1ccc(Cl)c(NC2=NCCCS2)c1,-7.85%,-0.35%,2.15%,2.05%,0.4%,-3.6%
